From PubChem BioAssay (EPA / NIEHS)
Activity calls are given as the source filed them. The calls were made as follows: active = hit-call score of the fitted dose curve at least 0.9, where 1 is the maximum; inactive = score below 0.9.

Experiment: BSK_SAg_SRB: Viability Assessment in the BioMAP Diversity Plus: SAg Assay (AID 2283096);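 also: cells read one day after compound addition; hits may be either gain or loss of signal compared with DMSO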
Details: primary human HUVEC with PBMC
Description: BSK_SAg is a cell-based, multiplexed-readout assay that uses umbilical vein endothelium and peripheral blood mononuclear cells, a human vascular primary cell co-culture, with measurements taken at 24 hours after chemical dosing in a 96-well plate.BSK_SAg_SRB is an assay component measured in the BSK_SAg assay. It measures protein content, a form of viability reporter, as detected with absorbance signals by Sulforhodamine staining technology.Data from the assay component BSK_SAg_SRB was analyzed into 1 assay endpoint. This assay endpoint, BSK_SAg_SRB, was analyzed with bidirectional fitting relative to DMSO as the negative control and baseline of activity. Using a type of viability reporter, gain or loss-of-signal activity can be used to understand changes in the signaling. Furthermore, this assay endpoint can be referred to as a primary readout, because this assay has produced multiple assay endpoints where this one serves a signaling function. To generalize the intended target to other relatable targets, this assay endpoint is annotated to the cell morphology intended target family, where the subfamily is cell conformation.
The levels of cell surface (or secreted, indicated by the prefix "s") biomarker endpoints were measured by ELISA. Overt cytotoxicity to cells in confluent adherent cultures (all systems other than the BT system) was assessed by measuring total protein levels using sulforhodamine B (SRB) staining in parallel cultures at the time of biomarker measurements, indicated as SRB endpoints. For proliferation assays for adherent cell types, individual cell types are cultured at sub-confluence and relative cell numbers quantified by SRB staining at time points optimized for each system (48 h: 3C and CASM3C systems; 72 h: BT and HDF3CGF systems; 96 h: SAg system). SRB was performed by staining cells with 0.1% SRB after fixation with 10% TCA and reading wells at 560 nm.Viability and proliferation of PBMC (T cells) was quantified by Alamar Blue reduction for the SAg and BT systems. For PBMC viability (referred to as PBMC Cytotoxicity within the assay endpoint names), cells were plated (75,000/well in a 96-well plate) and then chemical samples added for 1 h before addition of activators, SEB and TSST-1 (20 ng/mL final concentration each). Cells were incubated for 90 h. Then, Alamar Blue (20 uL/well) (Invitrogen, Cat DAL1100) was added for 6 h, and the plates were read with a fluorescence microplate reader at 546/580 nm (excitation/emission). For PBMC proliferation, cells were plated and activated as above but incubated for only 16 h prior to addition of Alamar Blue. Plates were read after 6 h.

Row | Structure (SMILES) | AC50 | outcome
1 | O=C(OC[C@H]1O[C@@H](OC(=O)c2cc(O)c(O)c(OC(=O)c3cc(O)c(O)c(O)c3)c2)[C@H](OC(=O)c2cc(O)c(O)c(OC(=O)c3cc(O)c(O)c(O)c3)c2)[C@@H](OC(=O)c2cc(O)c(O)c(OC(=O)c3cc(O)c(O)c(O)c3)c2)[C@@H]1OC(=O)c1cc(O)c(O)c(OC(=O)c2cc(O)c(O)c(O)c2)c1)c1cc(O)c(O)c(OC(=O)c2cc(O)c(O)c(O)c2)c1 | 9.72 µM (active) | –
2 | CCC(C)(C)C(=O)O[C@H]1C[C@@H](C)C=C2C=C[C@H](C)[C@H](CC[C@@H]3C[C@@H](O)CC(=O)O3)[C@H]21 | 1.32 µM (active) | –
3 | CCCCCCCCCCCCCCCO | 34.6 µM (active) | –
4 | COc1ccc(/C=C/S(=O)(=O)NC(=O)c2ccc(C)cc2Cl)cc1 | – | inactive
5 | CC1(C)C(=O)N(Br)C(=O)N1Br | – | inactive
6 | CCCCCCCCCCCCc1ccccc1 | – | inactive
7 | COC(=O)c1c(Cl)c(Cl)c(C(=O)OC)c(Cl)c1Cl | – | inactive
8 | Cn1c(=O)c2c(ncn2C)n(C)c1=O | – | inactive
9 | CCn1nc(Cc2ccccc2)cc1C1CCN(C[C@H]2C[C@H](N(C)[C@@H](C(=O)O)C(C)C)C[C@@H]2c2cccc(F)c2)CC1 | – | inactive
10 | COCCOc1cc2cc(C(=O)NC3CCN(C(C)C)CC3)n(CC(=O)Nc3ccc(Cl)cn3)c2cn1 | – | inactive
11 | CCCC(=O)OCC | – | inactive
12 | CCCN(C1CCN(C(=O)C2CCNCC2)CC1)[C@@H]1CCc2ccc(OC)cc2C1 | – | inactive
13 | CCOC(=O)CC(CC(=O)OCC)(OC(C)=O)C(=O)OCC | – | inactive
14 | O=C(O)c1cc(N=Nc2ccc(S(=O)(=O)Nc3ccccn3)cc2)ccc1O | – | inactive
15 | Nc1nc2ncc(CNc3ccc(C(=O)N[C@@H](CCC(=O)O)C(=O)O)cc3)nc2c(=O)[nH]1 | – | inactive
16 | CC(C)CCCCCCOC(=O)c1ccc(C(=O)OCCCCCCC(C)C)c(C(=O)OCCCCCCC(C)C)c1 | – | inactive
17 | O=C(NS(=O)(=O)/C=C/c1ccccc1)c1ccc(F)cc1Cl | – | inactive
18 | CC[C@H]1OC(=O)[C@H](C)[C@@H](O[C@H]2C[C@@](C)(OC)[C@@H](O)[C@H](C)O2)[C@H](C)[C@@H](O[C@@H]2O[C@H](C)C[C@H](N(C)C)[C@H]2O)[C@](C)(O)C[C@@H](C)C(=O)[C@H](C)[C@@H](O)[C@]1(C)O | – | inactive
19 | C=CC(=C)CCC=C(C)C | – | inactive
20 | CC[C@H]1CC[C@H](NCc2cc3c(cc2OC)[C@H]2C[C@H]2C(=O)N3C)[C@H](c2ccccc2)N1 | – | inactive

Row | Structure (SMILES) | AC50 | outcome
21 | CN(C)c1ccc(Cc2ccc(N(C)C)cc2)cc1 | – | inactive
22 | On1ccccc1=S | – | inactive
23 | CCNc1ccccc1 | – | inactive
24 | Fc1ccccc1[C@@H](F)COC1CCC(Nc2ncnc3[nH]ncc23)CC1 (stereo not given in full) | 25.4 µM (active) | –
25 | COc1cccc(-c2ccc(/C=C\CN3CCCCCC3)cc2Cl)c1 | 27.2 µM (active) | –
26 | CN(C)c1ccc(N=NS(=O)(=O)O)cc1 | – | inactive
27 | CC(=O)c1ccc2c(c1)[C@H](NC(=O)c1ccc(F)cc1)[C@@H](O)C(C)(C)O2 | – | inactive
28 | CCc1cc(SCc2sc(-c3ccc(C(F)(F)F)cc3)nc2CN2CCN(c3ccc(OC)cc3)CC2)ccc1OCC(=O)O | 14.2 µM (active) | –
29 | Cc1ccc(S(=O)(=O)O)cc1C | – | inactive
30 | CC(C)=CCCC(C)=CC=O | – | inactive
31 | CC(C)=CCC/C(C)=C\CO | – | inactive
32 | COc1ccc(-n2nc(C(F)F)cc2-c2ccc(S(C)=O)cc2)cc1 (stereo not given) | – | inactive
33 | CC/C(=C\C(=N/O)C(N)=O)C(C)[N+](=O)[O-] (stereo not given) | – | inactive
34 | O=c1n(CC2CO2)c(=O)n(CC2CO2)c(=O)n1CC1CO1 (stereo not given) | 17.5 µM (active) | –
35 | CCCCCCCCO | – | inactive
36 | CC(C)(O)c1coc(S(=O)(=O)NC(=O)Nc2c3c(cc4c2CCC4)CCC3)c1 | – | inactive
37 | O=C1OC(=O)C2C3C=CC(C3)C12 (stereo not given) | – | inactive
38 | O=c1[nH]c2ccc(S(=O)CCN3CCC(Cc4ccc(F)cc4)CC3)cc2o1 (stereo not given) | – | inactive
39 | O=C(CCCCCCCCc1cccnc1)N1CCC(C=C(c2ccccc2)c2ccccc2)CC1 | 12.7 µM (active) | –
40 | CCN(C(=O)c1cc(C)cc(OC[C@H](C)Nc2ccncc2)c1)C(C)C | – | inactive
